Results on six sequences are retold here after the supplement of paper PMC6555819.

Common to all, as to assay: PBM binding z-score (relative to random genomic background probes); higher = stronger binding; sequences stand for … in GC…GCGATTGACAGCGTAGAATGAAGG
The subject of experiment [1] is FXR:RXRa (NR concentration 270 nM, RXRa partner concentration 90 nM). Put shortly:
(§1)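 On custom Agilent 4×180K arrays, double-stranded probes with 34-nt variable regions carried direct-repeat seeds, single-nucleotide variants, half-site ablations or random human genomic background. Ligand-free nuclear receptor dimers were applied for 1 h, and binding was read with antibodies against each partner (one per run). Binding z-scores come from regression-normalized fluorescence, with the random background probes as reference.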

Experiment [2] relates to LXRa:RXRa (NR concentration 270 nM, RXRa partner concentration 90 nM). An outline of the steps:
as §1

In experiment [3] the test system is LXRa homodimer (NR concentration 270 nM). Put shortly: as §1
In experiment [4] the test system is LXRb:RXRa (NR concentration 270 nM, RXRa partner concentration 90 nM). Put shortly: as §1
In experiment [5] the test system is LXRb homodimer (NR concentration 270 nM). An outline of the steps:
as §1

The test system of experiment [6] is PPARa:RXRa (NR concentration 270 nM, RXRa partner concentration 90 nM). An outline of the steps:
as §1

The test system of experiment [7] is PPARg:RXRa (NR concentration 180 nM, RXRa partner concentration 90 nM). Put shortly: as §1
Experiment [8] deals with PPARg:RXRa 270nM:90nM, anti-RXR (NR concentration 270 nM, RXRa partner concentration 90 nM). An outline of the steps: as §1
The subject of experiment [9] is PPARg:RXRa 30nM:10nM, anti-RXR (NR concentration 30 nM, RXRa partner concentration 10 nM). An outline of the steps: as §1
For experiment [10], the system named is PPARg:RXRa 90nM:30nM, anti-RXR (NR concentration 90 nM, RXRa partner concentration 30 nM). An outline of the steps: as §1
In experiment [11] the test system is PPARg:RXRa DBDmut IVT, anti-RXR (DBD mutation: RXRa K156A/R161A, NR concentration 270 nM, RXRa partner concentration 90 nM). An outline of the steps:
as §1

The test system of experiment [12] is PPARg:RXRa IVT, anti-PPARg (NR concentration 270 nM, RXRa partner concentration 90 nM). Put shortly:
as §1

Experiment [13] has as its system PPARg DBDmut:RXRa IVT, anti-PPARg (DBD mutation: PPARg1 K132A/R137A, NR concentration 270 nM, RXRa partner concentration 90 nM). Put shortly: as §1
Experiment [14] relates to PPARg DBDmut IVT, anti-PPARg (DBD mutation: PPARg1 K132A/R137A, NR concentration 270 nM). An outline of the steps:
as §1

For experiment [15], the system named is PPARg homodimer (NR concentration 180 nM). Put shortly:
as §1

Experiment [16] has as its system PXR:RXRa (NR concentration 270 nM, RXRa partner concentration 90 nM). Put shortly:
as §1

Experiment [17] has as its system PXR homodimer (NR concentration 270 nM). Put shortly:
as §1

The subject of experiment [18] is RARa:RXR (NR concentration 270 nM, RXRa partner concentration 90 nM). An outline of the steps:
as §1

For experiment [19], the system named is RARa homodimer (NR concentration 270 nM). An outline of the steps: as §1
Experiment [20] relates to RARb:RXRa (NR concentration 270 nM, RXRa partner concentration 90 nM). An outline of the steps: as §1

For CGTCCAAGGTTAATGCTAGGTCAGTGAAAGCATT, the PBM binding z-score in experiment [1] is 1.98; in experiment [2], 4.46; in experiment [3] it was 1.76; in experiment [4], 2.28; in experiment [5] it was -0.518; in experiment [6], 2.21. The PBM binding z-score in experiment [7] was 0.161; in experiment [8], 0.685; in experiment [9], -0.233; in experiment [10], 0.133; in [11], 1.24; in experiment [12] it was 1.56. Moreover, the PBM binding z-score was 0.173 in [13]; -0.333 in experiment [14]; 1.1 in [15]; 1.81 in experiment [16]; 0.209 in experiment [17]; 2.86 in [18]. The PBM binding z-score was -0.141 in experiment [19] and 2.83 in [20].

For the sequence TCTAATAGTTGAAGGGCAACCGACGAGTCCGTTT, the PBM binding z-score is 0.931 in [1]; 0.943 in experiment [2]; 0.0231 in experiment [3]; 0.595 in experiment [4]; -0.0774 in [5]; 1.14 in experiment [6]. Further, the PBM binding z-score in [7] was 0.216; in [8], 2.02; in experiment [9], 3.45; in [10], 2.9; in experiment [11], 2.21; in experiment [12], 0.129. In addition, the PBM binding z-score in experiment [13] came to 1.32; in [14] it was 0.0205; in experiment [15] it was 0.705; in experiment [16], 0.839; in experiment [17], 0.503; in [18] it was 0.712. In addition, the PBM binding z-score was -0.387 in [19] and 1.53 in experiment [20].

Regarding CCTGCTAGGTCATGGTCAACTAATCTACAGTATG, the PBM binding z-score was 3.72 in [1]; 2.85 in [2]; 0.245 in [3]; 1.98 in experiment [4]; -0.184 in experiment [5]; 3.72 in [6]. Moreover, the PBM binding z-score was 2.81 in experiment [7]; 3.17 in experiment [8]; 0.82 in experiment [9]; 1.92 in experiment [10]; 4.88 in experiment [11]; 4.48 in experiment [12]. The PBM binding z-score was 0.715 in experiment [13]; 0.58 in experiment [14]; 1.66 in [15]; 1.82 in experiment [16]; -0.415 in [17]; 2.94 in [18]. For the same sequence, the figures for the PBM binding z-score in experiment [19] and in [20] were 0.861 and 4.06, respectively.

As for ACTAGCAGGCCAAGTTTGGGTCCCTCAAACAAAG, the PBM binding z-score was -0.607 in experiment [1]; -0.657 in experiment [2]; -0.583 in [3]; -0.842 in [4]; -0.875 in experiment [5]; -0.286 in experiment [6]. Further, the PBM binding z-score was -0.709 in experiment [7]; -0.928 in experiment [8]; -1.06 in experiment [9]; -1.05 in [10]; 0.359 in [11]; -0.00665 in [12]. Besides, the PBM binding z-score in experiment [13] was -1.13; in experiment [14] it was -1.25; in experiment [15], -0.378; in [16] it was -0.465; in experiment [17] it was -0.57; in experiment [18], -0.00931. The PBM binding z-score in experiment [19] was -0.776; in experiment [20] it was 0.3.

On to CTGACTGGGGCAGAAAGGTTACCATACCATCCGG, for which the PBM binding z-score in experiment [1] was 0.933; in [2] it was 1.01; in experiment [3], 0.207; in [4] it was 1.5; in [5] it was -0.293; in [6], 2.65. The PBM binding z-score was 2.32 in [7]; 3 in [8]; 1.18 in [9]; 2.35 in experiment [10]; 2.87 in [11]; 3.6 in experiment [12]. Moreover, the PBM binding z-score amounted to 0.376 in [13]; 0.141 in [14]; 1.76 in experiment [15]; 1.12 in experiment [16]; 0.49 in experiment [17]; 1.75 in experiment [18]. For the same sequence, the PBM binding z-score stood at 0.326 in experiment [19] and 2.13 in experiment [20].

On to ATCTCTAGGTAACAAGTTCAGTAAAAGAGAGGAC, for which the PBM binding z-score in experiment [1] was 0.872; in experiment [2] it was 1.08; in experiment [3], 1.01; in [4], 0.953; in [5] it was 1.1; in experiment [6], 1.81. For the same sequence, the PBM binding z-score was found to be 1.76 in experiment [7]; 2.11 in experiment [8]; 0.675 in experiment [9]; 1.82 in experiment [10]; 3.06 in experiment [11]; 3.22 in experiment [12]. Moreover, the PBM binding z-score in experiment [13] is 1.24; in experiment [14], 1.1; in experiment [15], 1.34; in [16], 1.67; in experiment [17] it was 1.66; in experiment [18] it was 1.57. The PBM binding z-score amounted to 1.54 in [19] and 1.78 in experiment [20].
